The values that follow come from publication PMC8384837, “Expanding the binding specificity for RNA recognition by a PUF domain”.

What all share (assay): yeast three-hybrid, YBZ-1, SC-Leu-His + 0.5 mM 3-AT, 4 days
Common to all, as to details: tags: N-Gal4 AD-HA kept; label: inside an RPR1-promoter hybrid RNA with tandem MS2 sites; ssRNA

One assay addresses PUM1 PUF domain R8-KFF (Homo sapiens, UniProt Q14671 828-1176, N1122K;Y1123F;Q1126F). The method in brief: (§1)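 The interaction score is the log change in variant frequency from input to selection. Scores were computed in log2 with a pseudocount of 1 for absent variants, using Illumina sequencing of PCR-amplified repeat regions. The input came from four days on SC-Leu and the selection from four days on SC-Leu-His + 0.5 mM 3-AT. The cells were strain YBZ-1 (LexA–MS2 coat fusion, HIS3 reporter) co-expressing Pumilio-1 PUF domain libraries and matching RNA elements from a centromeric plasmid.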

For a further assay, the target named is PUM1 PUF domain R3-RSS (Homo sapiens, UniProt Q14671 828-1176, C935R;R936S;Q939S). The method in brief: as §1
The target of a further assay is PUM1 PUF domain R3-RTH (Homo sapiens, UniProt Q14671 828-1176, C935R;R936T;Q939H). The method in brief:
as §1

Another assay addresses T1, PUM1 PUF domain R6-VWK (Homo sapiens, UniProt Q14671 828-1176, N1043V;Y1044W;Q1047K).
T1 sequence: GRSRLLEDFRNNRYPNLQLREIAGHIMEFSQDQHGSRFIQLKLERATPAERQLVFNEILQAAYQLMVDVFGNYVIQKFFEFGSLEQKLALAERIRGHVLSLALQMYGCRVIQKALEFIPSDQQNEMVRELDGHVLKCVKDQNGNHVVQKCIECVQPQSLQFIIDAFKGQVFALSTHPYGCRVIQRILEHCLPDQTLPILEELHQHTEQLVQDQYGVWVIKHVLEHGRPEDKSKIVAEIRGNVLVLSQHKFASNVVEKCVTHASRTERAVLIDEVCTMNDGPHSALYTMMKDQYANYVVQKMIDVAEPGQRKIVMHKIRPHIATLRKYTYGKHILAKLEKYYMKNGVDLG
In short, it runs like this:
as §1

For a further assay, the target named is PUM1 PUF domain R1-YVR (Homo sapiens, UniProt Q14671 828-1176, S863Y;R864V;Q867R). The method in brief: as §1
Another assay addresses PUM1 PUF domain R5-RTR (Homo sapiens, UniProt Q14671 828-1176, C1007R;R1008T;Q1011R). The method in brief: as §1
A further assay addresses PUM1 PUF domain R5-LHA (Homo sapiens, UniProt Q14671 828-1176, C1007L;R1008H;Q1011A). The method in brief: as §1
The target in the next assay is PUM1 PUF domain R5-RRR (Homo sapiens, UniProt Q14671 828-1176, C1007R;Q1011R). In short, it runs like this:
as §1

A further assay deals with PUM1 PUF domain R5-RGQ (Homo sapiens, UniProt Q14671 828-1176, C1007R;R1008G). The method in brief:
as §1

In the next assay the target is PUM1 PUF domain R4-FHR (Homo sapiens, UniProt Q14671 828-1176, N971F;Q975R). In short, it runs like this:
as §1

The target of the next assay is PUM1 PUF domain R2-MWR (Homo sapiens, UniProt Q14671 828-1176, N899M;Y900W;Q903R). The method in brief:
as §1

The next assay has as its target PUM1 PUF domain R2-DWQ (Homo sapiens, UniProt Q14671 828-1176, N899D;Y900W). In short, it runs like this:
as §1

In a further assay the target is PUM1 PUF domain R7-RRK (Homo sapiens, UniProt Q14671 828-1176, S1079R;N1080R;E1083K). The method in brief:
as §1

The target in a further assay is PUM1 PUF domain R7-ATR (Homo sapiens, UniProt Q14671 828-1176, S1079A;N1080T;E1083R). In short, it runs like this:
as §1

The target in the next assay is PUM1 PUF domain R1-KGV (Homo sapiens, UniProt Q14671 828-1176, S863K;R864G;Q867V). In short, it runs like this: as §1
A further assay has as its target PUM1 PUF domain R1-KME (Homo sapiens, UniProt Q14671 828-1176, S863K;R864M;Q867E). In short, it runs like this:
as §1

The target in another assay is PUM1 PUF domain R2-LFV (Homo sapiens, UniProt Q14671 828-1176, N899L;Y900F;Q903V). The method in brief: as §1
The next assay addresses PUM1 PUF domain R8-RYE (Homo sapiens, UniProt Q14671 828-1176, N1122R;Q1126E). In short, it runs like this: as §1
The target in a further assay is PUM1 PUF domain R8-HFV (Homo sapiens, UniProt Q14671 828-1176, N1122H;Y1123F;Q1126V). In short, it runs like this:
as §1

For another assay, the target named is PUM1 PUF domain R8-RWT (Homo sapiens, UniProt Q14671 828-1176, N1122R;Y1123W;Q1126T). In short, it runs like this:
as §1

Sequence of PUM1 PUF domain R5-LHA (Q14671 828-1176 C1007L/R1008H/Q1011A): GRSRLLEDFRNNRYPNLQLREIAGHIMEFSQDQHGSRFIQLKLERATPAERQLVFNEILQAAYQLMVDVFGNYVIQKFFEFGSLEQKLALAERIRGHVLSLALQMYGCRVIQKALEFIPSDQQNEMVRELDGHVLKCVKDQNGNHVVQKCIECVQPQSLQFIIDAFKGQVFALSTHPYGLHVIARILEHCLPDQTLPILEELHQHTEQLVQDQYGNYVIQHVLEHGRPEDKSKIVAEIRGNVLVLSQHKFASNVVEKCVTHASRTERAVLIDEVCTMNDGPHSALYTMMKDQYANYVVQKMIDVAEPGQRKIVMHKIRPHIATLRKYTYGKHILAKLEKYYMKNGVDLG
Sequence of PUM1 PUF domain R5-RRR (Q14671 828-1176 C1007R/Q1011R): as the sequence (Q14671 828-1176 C1007L/R1008H/Q1011A) above, with L180R, H181R, A184R counted along it
Sequence of PUM1 PUF domain R1-YVR (Q14671 828-1176 S863Y/R864V/Q867R): as the sequence (Q14671 828-1176 C1007L/R1008H/Q1011A) above, with S36Y, R37V, Q40R, L180C, H181R, A184Q counted along it
Sequence of PUM1 PUF domain R8-KFF (Q14671 828-1176 N1122K/Y1123F/Q1126F): as the sequence (Q14671 828-1176 C1007L/R1008H/Q1011A) above, with L180C, H181R, A184Q, N295K, Y296F, Q299F counted along it

“GGCUAGAACUAGUGGAUCCCCCGGCGCCCGGCGGCUCGAGCCCGGGUAAGGGUAAAUAGUCUGCAUGCCGCCGGGCGCCAUGCCUGCAGGUCGACUCUAGAAAACAUG”: in the assay with PUM1 PUF domain R8-KFF, the binding signal is 2.27 log2 enrichment (interaction score).
Take “GGCUAGAACUAGUGGAUCCCCCGGCGCCCGGCGGCUCGAGCCCGGGUAAGUGUAAUUAGUCUGCAUGCCGCCGGGCGCCAUGCCUGCAGGUCGACUCUAGAAAACAUG”: the binding signal is 3.63 log2 enrichment (interaction score) with PUM1 PUF domain R3-RSS and 3.6 log2 enrichment (interaction score) with PUM1 PUF domain R3-RTH.
On to “GGCUAGAACUAGUGGAUCCCCCGGCGCCCGGCGGCUCGAGCCCGGGUAAGUGAAAAUAGUCUGCAUGCCGCCGGGCGCCAUGCCUGCAGGUCGACUCUAGAAAACAUG”, for which the binding signal with PUM1 PUF domain R6-VWK is 7.03 log2 enrichment (interaction score).
Take “GGCUAGAACUAGUGGAUCCCCCGGCGCCCGGCGGCUCGAGCCCGGGUAAGUGUAAAUGGUCUGCAUGCCGCCGGGCGCCAUGCCUGCAGGUCGACUCUAGAAAACAUG”: the binding signal with PUM1 PUF domain R1-YVR was 3.38 log2 enrichment (interaction score).
On to “GGCUAGAACUAGUGGAUCCCCCGGCGCCCGGCGGCUCGAGCCCGGGUAAGUGUCAAUAGUCUGCAUGCCGCCGGGCGCCAUGCCUGCAGGUCGACUCUAGAAAACAUG”, for which the binding signal with PUM1 PUF domain R5-RTR is 3.19 log2 enrichment (interaction score); in the assay with PUM1 PUF domain R5-LHA it was 3 log2 enrichment (interaction score); with PUM1 PUF domain R5-RRR, 4.35 log2 enrichment (interaction score); with PUM1 PUF domain R5-RGQ it was 2.62 log2 enrichment (interaction score).
In the case of “GGCUAGAACUAGUGGAUCCCCCGGCGCCCGGCGGCUCGAGCCCGGGUAAGUGUAUAUAGUCUGCAUGCCGCCGGGCGCCAUGCCUGCAGGUCGACUCUAGAAAACAUG”, the binding signal with PUM1 PUF domain R4-FHR is 3.37 log2 enrichment (interaction score).
Regarding “GGCUAGAACUAGUGGAUCCCCCGGCGCCCGGCGGCUCGAGCCCGGGUAAGUGUAAGUAGUCUGCAUGCCGCCGGGCGCCAUGCCUGCAGGUCGACUCUAGAAAACAUG”, the binding signal with PUM1 PUF domain R3-RSS is 0.48 log2 enrichment (interaction score).
In the case of “GGCUAGAACUAGUGGAUCCCCCGGCGCCCGGCGGCUCGAGCCCGGGUAAGUGUAAACAGUCUGCAUGCCGCCGGGCGCCAUGCCUGCAGGUCGACUCUAGAAAACAUG”, the results for the binding signal with PUM1 PUF domain R2-MWR and with PUM1 PUF domain R2-DWQ were 5.06 log2 enrichment (interaction score) and 4.49 log2 enrichment (interaction score), respectively.
Regarding “GGCUAGAACUAGUGGAUCCCCCGGCGCCCGGCGGCUCGAGCCCGGGUAAGUCUAAAUAGUCUGCAUGCCGCCGGGCGCCAUGCCUGCAGGUCGACUCUAGAAAACAUG”, the binding signal with PUM1 PUF domain R7-RRK was 1.72 log2 enrichment (interaction score).
For the sequence “GGCUAGAACUAGUGGAUCCCCCGGCGCCCGGCGGCUCGAGCCCGGGUAAGUGUGAAUAGUCUGCAUGCCGCCGGGCGCCAUGCCUGCAGGUCGACUCUAGAAAACAUG”, in the assay with PUM1 PUF domain R5-RRR, the binding signal is 1.36 log2 enrichment (interaction score).
Regarding “GGCUAGAACUAGUGGAUCCCCCGGCGCCCGGCGGCUCGAGCCCGGGUAAGUUUAAAUAGUCUGCAUGCCGCCGGGCGCCAUGCCUGCAGGUCGACUCUAGAAAACAUG”, the values for the binding signal with PUM1 PUF domain R7-ATR and with PUM1 PUF domain R7-RRK were 3.43 log2 enrichment (interaction score) and 4.3 log2 enrichment (interaction score), respectively.
In the case of “GGCUAGAACUAGUGGAUCCCCCGGCGCCCGGCGGCUCGAGCCCGGGUAAGUGUUAAUAGUCUGCAUGCCGCCGGGCGCCAUGCCUGCAGGUCGACUCUAGAAAACAUG”, the binding signal in the assay with PUM1 PUF domain R5-RTR was 2.56 log2 enrichment (interaction score); in the assay with PUM1 PUF domain R5-LHA, 4.62 log2 enrichment (interaction score); in the assay with PUM1 PUF domain R5-RRR, 4.33 log2 enrichment (interaction score); with PUM1 PUF domain R5-RGQ, 4.2 log2 enrichment (interaction score).
“GGCUAGAACUAGUGGAUCCCCCGGCGCCCGGCGGCUCGAGCCCGGGUAAGUGUAAAUCGUCUGCAUGCCGCCGGGCGCCAUGCCUGCAGGUCGACUCUAGAAAACAUG”: the binding signal was 6.93 log2 enrichment (interaction score) with PUM1 PUF domain R1-YVR, 4.16 log2 enrichment (interaction score) with PUM1 PUF domain R1-KGV and 4.22 log2 enrichment (interaction score) with PUM1 PUF domain R1-KME.
“GGCUAGAACUAGUGGAUCCCCCGGCGCCCGGCGGCUCGAGCCCGGGUAAGUGUAAAUUGUCUGCAUGCCGCCGGGCGCCAUGCCUGCAGGUCGACUCUAGAAAACAUG”: the figures for the binding signal in the assay with PUM1 PUF domain R1-YVR and with PUM1 PUF domain R1-KGV were 6.97 log2 enrichment (interaction score) and 3.66 log2 enrichment (interaction score), respectively.
For “GGCUAGAACUAGUGGAUCCCCCGGCGCCCGGCGGCUCGAGCCCGGGUAAGUGUAAAAAGUCUGCAUGCCGCCGGGCGCCAUGCCUGCAGGUCGACUCUAGAAAACAUG”, the binding signal with PUM1 PUF domain R2-DWQ is 7.04 log2 enrichment (interaction score); with PUM1 PUF domain R2-LFV, 4.38 log2 enrichment (interaction score).
Turning to “GGCUAGAACUAGUGGAUCCCCCGGCGCCCGGCGGCUCGAGCCCGGGUAAGCGUAAAUAGUCUGCAUGCCGCCGGGCGCCAUGCCUGCAGGUCGACUCUAGAAAACAUG”, the binding signal with PUM1 PUF domain R8-RYE is 3.48 log2 enrichment (interaction score); in the assay with PUM1 PUF domain R8-KFF, 2.98 log2 enrichment (interaction score); with PUM1 PUF domain R8-HFV, 3.91 log2 enrichment (interaction score); in the assay with PUM1 PUF domain R8-RWT, 5.51 log2 enrichment (interaction score).
“GGCUAGAACUAGUGGAUCCCCCGGCGCCCGGCGGCUCGAGCCCGGGUAAGUGUAAAUAGUCUGCAUGCCGCCGGGCGCCAUGCCUGCAGGUCGACUCUAGAAAACAUG”: the binding signal with PUM1 PUF domain R5-LHA is 2.04 log2 enrichment (interaction score); in the assay with PUM1 PUF domain R5-RRR, 2.32 log2 enrichment (interaction score); in the assay with PUM1 PUF domain R8-KFF, 2.66 log2 enrichment (interaction score); with PUM1 PUF domain R8-HFV it was 2.65 log2 enrichment (interaction score); with PUM1 PUF domain R8-RWT, 4.9 log2 enrichment (interaction score); in the assay with PUM1 PUF domain R6-VWK it was 5.58 log2 enrichment (interaction score).
